GRIN3A LBD mod: binders of NR3A ligand-binding domain, primary screen, biophysical, differential scanning fluorimetry, uHTS | Glutamate receptor ionotropic, NMDA 3A (GRIN3A) ligand-binding domain | NR3A LBD differential scanning fluorimetry, Tm shift; 0% = protein alone, 100% = glycine-bound protein | Tm shift relative to glycine control, % at 25 µM | 340,000 compounds, 2.5% hits | AID 1259313, 2017;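 active means melting temperature shift of at least 10% of the positive control shift, at one fixed dose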
ADAM17 inh: ADAM17 inhibitors, primary screen, biochemical, QFRET. 370,000 compounds, 0.83% hits. AID 720648, 2013. inhibition, % at 6.95 µM. recombinant ADAM17, EDANS/DABCYL FRET peptide cleavage;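 active means inhibition above the mean of compounds lying between control limits plus 3 SD, set per campaign, cut at about 8.5% in these data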
proKLK7 act: proKLK7 zymogen activators, primary screen, biochemical, fluorescence intensity. activation, % at 7 µM. purified proKLK7, EDANS-DABCYL substrate fluorescence; 100% is mature enzyme control, 0% vehicle. 370,000 compounds, 0.9% hits;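 active means activation above the mean of all tested compounds plus 3 SD, computed per campaign excluding outliers beyond control limits, cut at about 13% in these data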
Target sequence (P49862 whole entry, looked up): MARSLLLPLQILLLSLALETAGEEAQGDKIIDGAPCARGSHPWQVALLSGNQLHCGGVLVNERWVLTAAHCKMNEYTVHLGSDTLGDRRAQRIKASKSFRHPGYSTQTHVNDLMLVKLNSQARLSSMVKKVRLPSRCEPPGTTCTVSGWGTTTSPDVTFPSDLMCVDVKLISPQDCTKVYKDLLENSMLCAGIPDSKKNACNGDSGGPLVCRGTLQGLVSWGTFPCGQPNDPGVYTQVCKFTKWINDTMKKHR
AHR act: AHR activators, primary screen, cell-based, luminescence, luciferase reporter, human; 320,000 compounds, 2.5% hits; AID 2796, 2010; AHR-responsive luciferase reporter cells; activation, % at 5 µM; in the data active means activation above about 47%
rCAG RNA binder: binders of r(CAG) RNA repeats, primary screen, biochemical, fluorescence | inhibition, % at 3 µM | 370,000 compounds, 1.3% hits | r(CAG) RNA repeat, TO-PRO-1 dye displacement fluorescence;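 active means inhibition above the plate cutoff, the mean of all test compounds on that plate plus 3 SD, cut at about 35% in these data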;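 further: higher means more dye released from RNA so lower well fluorescence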
ADAM10 inh: human ADAM10 inhibitors, primary screen, biochemical, QFRET, HTS | Disintegrin and metalloproteinase domain-containing protein 10 (Homo sapiens), O14672 | recombinant ADAM10, EDANS/DABCYL FRET peptide cleavage, 3 h | inhibition, % at 7 µM | 370,000 compounds, 0.62% hits | AID 720582, 2013;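 active means inhibition above a per-campaign cutoff equal to the mean of compounds falling between control-based bounds plus 3 SD, cut at about 20% in these data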
Hits are given with their value; 0 = inactive; - = not tested or not shown. Sampled rows, rich in hits. Any-hit rate of the full collection: about 7%.

SMILES	GRIN3A LBD mod	ADAM17 inh	proKLK7 act	AHR act	rCAG RNA binder	ADAM10 inh
Nn1c(SCC(=O)Nc2ccc(F)cc2)nnc1-c1ccccn1	0	0	0	48	0	0
NS(=O)(=O)c1ccc(NC(=O)/C=C/c2cccc(Cl)c2)cc1	28	0	0	0	0	0
COc1cccc(-c2nc(CS(=O)(=O)CC(=O)N3CCN(c4ccccn4)CC3)c(C)o2)c1	0	0	0	57	0	0
CC(=O)c1cccc(NC(=O)CSc2ccc(-c3ccco3)nn2)c1	0	0	0	0	0	0
O=C(N=Nc1c(O)n(Cc2ccccc2)c2ccccc12)c1cc2ccccc2cc1O	13	0	0	0	0	0
NC(=NCCc1c[nH]c2ccccc12)NS(=O)(=O)c1ccc(F)cc1	0	0	0	0	0	0
COC(=O)c1cc2c(c3c4cc(F)ccc4n(S(=O)(=O)c4ccccc4)c13)C(=O)N(Cc1ccco1)C2	-	0	0	-	0	0
Cc1ccc(S(=O)(=O)N2CCCCC2)cc1NC(=O)Nc1ccc(Cl)cc1Cl	14	0	0	0	0	0
CN(C)c1ccc(/C=N/NC(=O)c2nnn(-c3nonc3N)c2CN(C)c2ccccc2)cc1	14.8	0	0	0	0	0
CN(C)[C@H]1CCN(c2cccc3c2S(=O)(=O)N2CC[C@@H](C2)O3)C1	-	0	0	-	0	0
Fc1ccc2nc(-c3ccc(CN4CCC(c5nc6ccccc6[nH]5)CC4)cc3)c(-c3ccccc3)nc2c1	-	0	0	-	0	0
N/C(=N\c1nc2ccccc2o1)NC(=O)c1ccc(Cl)cc1	0	0	0	68	0	0
COc1cc(/C=N/Nc2ccc(C(F)(F)F)cn2)ccc1O	30	0	0	0	0	0
CCOC(=O)c1c(CSc2cccs2)n(C)c2cc(Br)c(O)c(CN(C)C)c12	0	0	0	0	0	0
CCCCCC(=O)N1CC2(CC(c3cccc(NC(=O)CC)c3)=NO2)C[C@H]1C(N)=O (some centres not stated)	0	0	0	0	0	0
N#Cc1nc(-c2ccco2)oc1NCCCn1ccnc1	0	0	0	70	0	0
O=C(COc1ccccc1Cl)Nc1ccc(NC(=O)c2ccco2)cc1	15	0	0	0	0	0
COc1ccc(OC)c(Nc2nc(=O)c3cccnc3s2)c1	0	-	-	-	-	-
c1ccc2nc(-c3nc4ccccc4o3)ccc2c1	0	0	0	90	0	0
C/C(=N\NC(=O)c1cc(-c2cccc([N+](=O)[O-])c2)n[nH]1)c1ccc(F)cc1	63	0	0	0	0	0
COc1ccc(/C=C2\SC(N3CCCCC3)=NC2=O)cc1	0	0	0	48.5	0	0
COc1cccc(NC(=O)/C=C/c2ccco2)c1	0	0	0	0	0	0
CCN(C(=O)C(C)Sc1nnc(-c2ccncc2)n1C)C1CCCCC1 (configuration not stated)	0	0	0	0	0	0
CN1C(=O)N(C)C(c2cccc([N+](=O)[O-])c2)C2=C1CCCC2=O (configuration not stated)	0	0	0	0	0	0
O=C(CN(c1ccc(Cl)c(C(F)(F)F)c1)S(=O)(=O)c1ccccc1)N1CCOCC1	14	0	0	0	0	0
SMILES	GRIN3A LBD mod	ADAM17 inh	proKLK7 act	AHR act	rCAG RNA binder	ADAM10 inh
O=C(Nc1nc(-c2cc3ccccc3oc2=O)cs1)c1ccc(Br)o1	29	0	0	0	0	0
COC(=O)c1c(C)nc2ccccc2c1C(=O)O	0	0	0	0	0	0
CC(=O)Nc1nc(C)c(CCC2OCCO2)c(=O)[nH]1	12.1	0	0	0	0	0
Cc1ccc(O)c(-c2cc(C(=O)Nc3cccnc3)[nH]n2)c1	29	0	0	60	0	0
Cc1ccc(-c2cc(-c3nnc(SCC(=O)N4c5ccccc5Sc5ccccc54)n3N)[nH]n2)cc1	-	0	0	-	0	0
O=C(CSc1nnc(-c2cccnc2)n1Cc1ccco1)Nc1ccc(Cl)c(Cl)c1	-	0	0	-	0	0
O=C(Cc1sc(-c2ccccc2)nc1-c1ccccc1)Nc1ccc(Cl)cc1	24	0	0	0	0	0
c1ccc2c3n(nc2c1)CCCCO3	0	0	0	0	0	0
Cc1ccccc1-c1ccccc1CN1[C@@H](C(C)C)COCCS1(=O)=O	0	0	0	-	0	0
CN(C)c1ccc(C=C2C=Cc3ccccc32)cc1	0	0	0	-	0	0
COC(=O)c1cc2c(c3c4ccccc4n(S(=O)(=O)c4ccc(C)cc4)c13)C(=O)N(CC(C)C)C2	-	0	0	-	0	0
CCOC(=O)C1=CCN(S(=O)(=O)c2cccc(Cl)c2)C1c1cccc(Br)c1 (configuration not stated)	-	0	0	-	0	0
Cc1[nH]nc(-c2ccc(O)cc2O)c1Oc1ccccc1	32	0	0	0	0	0
CC(NS(=O)(=O)c1ccc2c(c1)CC(C)N2C(=O)C1CC1)c1ccccc1 (configuration not stated)	0	0	0	0	0	0
CC(=Nc1ccc(Cl)cc1N)c1c(O)cc(C)oc1=O	-	0	0	-	0	0
CCCCN1C(=O)C(=O)N(CC(=O)Nc2sc(CC)cc2C(=O)OCC)C1=O	12.8	0	0	0	0	0
Cc1cccc(OC(=O)NCCOC(=O)N(O)c2ccc(Cl)cc2)c1	0	0	0	52.6	0	0
CC(=O)Nc1nc2ccccc2n1CCN1CCOCC1	0	0	0	0	0	0
CCOc1ccc(N)c(SSc2cc(OCC)ccc2N)c1	0	0	0	0	0	0
CCC(C(=O)Nc1ccccc1N1CCCC1)c1ccccc1F (configuration not stated)	-	0	0	-	0	0
CN(C)CCCn1c(SCC(=O)Nc2nc(-c3cccc(Br)c3)cs2)nc2ccccc2c1=O	0	0	0	0	0	0
COCCn1c(-c2ccccc2)csc1=Nc1cccnc1	0	0	0	0	0	0
COc1ccccc1C(=O)Nc1ccccc1SC	0	0	0	55.3	0	0
CCn1c(SCC(=O)Nc2ccc(NC(C)=O)cc2)nc2c([nH]c3ccccc32)c1=O	11.7	0	0	0	0	0
Cc1ccc(/C=C/C(=O)NC(=S)Nc2ccccc2C(=O)NC2CCCCC2)cc1	0	0	0	0	0	0
N/C(=N\OC(=O)c1cccc2ccccc12)c1cccc([N+](=O)[O-])c1	26	0	0	0	0	0
